Assay outcomes from PubChem BioAssay.
Most compounds without a hit are left out; they make up all but 3.5% or so of the library.
TEAD-YAP inh – TEAD-YAP interaction inhibition; inhibition, % at 9.12 µM; AID 1259422; 1.4% of 640,000 active; HEK-TIYL cells, TEAD-Gal4/YAP UAS-luciferase luminescence; in the data active = inhibition above about 32%;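 also: 0% = median of test compound wells and 100% = reference inhibitor wells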
GPR151 ag – activators of human GPR151 | 1% of 650,000 active | PathHunter beta-arrestin GPR151 cells, luminescence | Q8TDV0 | activation, % at 11.2 µM; in the data active = activation above about 4.9%;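 also: 0% = median of compound wells and 100% = cells with positive control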
MITF primary – blocks human microphthalmia-associated transcription factor | O75030 | AlphaScreen MITF homodimerization, bead proximity signal | inhibition, % at 2.6 µM | 0.91% of 650,000 active | AID 1259374; in the data active = inhibition above about 50%;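 also: 0% = vehicle wells with protein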
FBW7 act – human FBW7 E3 ligase activation, primary screen. AID 1259310. normalized activity (activation), % at 26.1 µM. AlphaScreen FBW7–phospho-cyclin E peptide binding, activator screen. 0.13% of 650,000 active; in the data active = normalized activity above about 1.9%;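 also: purified mutant Fbw7 with reduced substrate affinity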
MITF confirm – confirmation of human MITF inhibitors | shares compounds with MITF primary | AlphaScreen MITF homodimerization, biotin/His-MITF beads | inhibition, % at 2.6 µM | 16% of 4,700 active | AID 1259372;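 active = inhibition above a cutoff derived from the DMSO control wells, cut at about 28% in these data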;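 also: 0% = MITF dimer wells with DMSO only; inhibitors lower the bead chemiluminescence by keeping MITF from dimerizing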
AlphaScreen intf2 – optically interferes with AlphaScreen signal | shares compounds with MITF primary | LysRS AlphaScreen counterscreen, signal interference, triplicate | inhibition, % at 2.6 µM | 7.6% of 4,700 active;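 active = inhibition above a cutoff derived from the DMSO control wells, cut at about 30% in these data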
Active calls of the source: *; · = no result shown.

SMILES | TEAD-YAP inh | GPR151 ag | MITF primary | FBW7 act | MITF confirm | AlphaScreen intf2
COc1ccc(-c2cc(Nc3ccc(NC(C)=O)cc3)nc(N)n2)cn1 | -13 | -1 | -6 | 0 | · | ·
COc1ccc(C(=O)N/C(=C\c2ccc([N+](=O)[O-])cc2)C(=O)Nc2ccc(C)c(C)c2)c(Cl)c1 | -15 | -1 | 61* | 1 | -1 | -3
CC(O)CNc1nc2c(c(=O)n(Cc3ccccc3F)c(=O)n2C)n1C (stereo not given) | 0 | 0 | 61* | 0 | 6 | 11
COc1ccc(CN2CCN(C3CCCC3)CC2)c(OC)c1 | -6 | -1 | 66* | 0 | 15 | 10
CC(C)(C)OC(=O)NC(CC(=O)O)c1ccc(F)cc1F (stereo not given) | 3 | 3 | 18 | 0 | · | ·
O=C(c1cccc(F)c1)N1CCN(Cc2cccnc2)CC1 | -3 | 0 | 87* | 0 | -4 | 0
COc1ccc(CN2CCN(Cc3ccc(F)cc3)CC2)cc1OCc1ccccc1 | -5 | 0 | 79* | 0 | 16 | 19
O=c1c(CN2CCN(c3ccc(F)cc3)CC2)coc2ccccc12 | 6 | 1 | 17 | 0 | · | ·
OC(CNC1CCN(Cc2ccccc2)C1)COCc1ccccc1Cl (stereo not given) | 6 | -1 | 55* | 0 | -9 | 0
CCOC(=O)C1=C(C)NC2=C(C(=O)C(C(=O)OC)C(C)C2)C1c1ccc(O)c(OC)c1 (stereo not given) | -12 | -1 | 7 | 0 | · | ·
O=C(CN1CCN(Cc2ccccc2)CC1)Nc1c2c(nc3c1CCC3)CCCC2 | 5 | 1 | 67* | 0 | -6 | -6
C1=CCC(CN2CCN(C3CCCCCC3)CC2)CC1 (stereo not given) | 4 | 2 | 76* | 0 | -4 | -7
COc1ccc(NC2CC(=O)N(c3ccc(OC)cc3)C2=O)cc1 (stereo not given) | 0 | -2 | -5 | 0 | · | ·
COc1ccc(S(=O)(=O)N/N=C(/C)c2ccc(Cl)cc2)cc1 | -6 | 0 | -7 | 0 | · | ·
Cc1ccc(S(=O)Cc2ccc(C(=O)N3CCN(c4ccccn4)CC3)o2)cc1 (stereo not given) | -1 | 0 | -12 | 0 | · | ·
COc1cc(CN2CCN(Cc3ccccc3Cl)CC2)cc(OC)c1 | 2 | 1 | 69* | 0 | 5 | -2
CCOc1cccc(OCCCNCCCOC)c1 | 1 | 1 | 89* | 0 | -6 | 14
C=CCC1(NCc2ccco2)CCN(C)CC1 | -4 | 0 | 63* | 0 | 0 | -3
Cc1ccc(/C=c2\sc3nnc(-c4ccc(Cl)cc4)n3c2=O)o1 | 7 | 0 | -13 | 0 | · | ·
O=C(Cc1csc(N2CCOCC2)n1)NNC(=S)Nc1ccc(Cl)cc1Cl | -3 | -1 | 17 | 0 | · | ·
COc1ccc(S(=O)(=O)N2CCC(N3CCN(Cc4ccccc4)CC3)CC2)cc1 | 7 | 0 | 78* | 0 | -2 | 0
CCOC(=O)c1ccc(N2C(=N)S/C(=C\c3ccc(OCc4ccccc4F)cc3)C2=O)cc1 | 0 | 0 | 17 | 0 | · | ·
COc1ccc(C(=O)N2CCN(Cc3ccc4ccccc4c3)CC2)cc1OC | 38* | 0 | 70* | 0 | 12 | 22
O=C1c2cccc3cccc(c23)C(=O)N1CCN1CCN(CCc2ccccc2)CC1 | 0 | 0 | 18 | 0 | · | ·
Cn1c(SCC(=O)N2CCN(c3ccccc3)CC2)ncc(C(=O)Nc2ccccc2)c1=O | -12 | -1 | 11 | 0 | · | ·
SMILES | TEAD-YAP inh | GPR151 ag | MITF primary | FBW7 act | MITF confirm | AlphaScreen intf2
Cc1cc(C)nc(SCc2cc(=O)c(OC(=O)C3(c4ccc(Cl)cc4)CCCC3)co2)n1 | 0 | -1 | 102* | 0 | 3 | -7
CN(C)c1c(C(=O)N2CC(=O)Nc3ccccc32)cc([N+](=O)[O-])cc1[N+](=O)[O-] | 6 | 1 | 17 | 0 | · | ·
Cc1cccc(CCNC(=O)CN(C)S(=O)(=O)c2cnc[nH]2)c1 | -1 | 0 | 76* | 0 | 10 | 20
COc1ccc(/C=N/NC(=O)COc2ccc(C)cc2)cc1O | -6 | 0 | 7 | 0 | · | ·
COc1ccc(S(=O)(=O)N2CCN(Cc3cc(OC)c(OC)c(OC)c3)CC2)cc1 | 1 | -2 | 56* | 0 | -1 | 9
CCOC(=O)c1ccc(N2C(=O)C(=O)/C(=C(\O)c3ccc(OC)cc3)C2c2ccccc2[N+](=O)[O-])cc1 (stereo not given) | -20 | -5 | 52* | 0 | 12 | 11
CCCOCCOC(=O)c1[nH]c2c(c1C)C(=O)CC(c1ccc(OC)c(OC)c1)C2 (stereo not given) | 7 | 0 | -5 | 0 | · | ·
CCOc1cccc(OCCOCCNCCCOC)c1 | -15 | -2 | 23 | 0 | · | ·
NC(=O)CSc1nnc2c3ccccc3n(CCc3ccccc3)c2n1 | -4 | 0 | 53* | 0 | 7 | -6
